# Data from PubChem BioAssay (NCI).
# The panel holds about 83,000 compounds, 20% with a hit somewhere; the sample as a whole holds those more often.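 Values shown are percent growth following 48 h exposure of cells in 96-well plates to a single concentration of compound; below 10 was considered active.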 A number with no mark means an inactive call. The source made the active and inactive calls.
# Tests used:
# Test in all cases: NCI-60 one-dose screen, 48 h (100 = growth as untreated, 0 = no growth, -100 = all killed)
# Conditions in all cases: 10 µM unless noted
# HCT-15 colon = system: HCT-15 colon
# HT29 colon = system: HT29 colon
# SNB-75 CNS = system: SNB-75 CNS
# SNB-19 CNS = system: SNB-19 CNS
# U251 CNS = system: U251 CNS
# PC-3 prostate = system: PC-3 prostate
# SK-MEL-5 melanoma = system: SK-MEL-5 melanoma
# UACC-62 melanoma = system: UACC-62 melanoma
# LOX IMVI melanoma = system: LOX IMVI melanoma
# SK-MEL-28 melanoma = system: SK-MEL-28 melanoma
Compound,growth (HCT-15 colon),growth (HT29 colon),growth (SNB-75 CNS),growth (SNB-19 CNS),growth (U251 CNS),growth (PC-3 prostate),growth (SK-MEL-5 melanoma),growth (UACC-62 melanoma),growth (LOX IMVI melanoma),growth (SK-MEL-28 melanoma)
Clc1ccc(-c2nnc(Cn3ccnc3)o2)cc1,94.2%,102%,91.8%,95.5%,106%,97.2%,112%,90.2%,112%,106%
COc1ccc(C2CC(c3ccc4ccccc4c3)=NN2c2nc(O)c(C3=c4cc(Cl)ccc4=NC3=O)s2)cc1 (stereo not given),-33.4% (active),-46.5% (active),-51.5% (active),3.08% (active),-94.6% (active),-44.4% (active),-95.2% (active),-46.5% (active),-75.7% (active),-18.8% (active)
Cc1ccc(S(=O)(=O)NN/C(N)=N\S(=O)(=O)c2cc(C)c(Cl)cc2SCc2ccccc2)cc1,109%,107%,68.3%,86.9%,83.9%,71.6%,104%,84.3%,92%,94.3%
CN(C)c1cnccn1,87.6%,104%,96.6%,101%,78.4%,88.6%,96.1%,98.6%,84.3%,103%
COc1cccc(-c2cnco2)c1OCc1c(C)c(COc2c(OC)cccc2-c2cnco2)c(C)c(COc2c(OC)cccc2-c2cnco2)c1C,89.6%,32.7%,13%,67.4%,40%,71.3%,45.3%,42.2%,45.6%,55.7%
Cc1ccc(S(=O)(=O)N(CC[C@@H]2C[C@H]2c2cc3ccccc3o2)C(=O)NC2CCCCC2)cc1,92.3%,90.8%,102%,99.8%,100%,95.6%,101%,78.4%,90.5%,95.7%
CCNCCNc1cc(-c2ccc(C(=O)OC)cc2)c(C#N)c2nc3ccccc3n12,45.8%,4.67% (active),-38.2% (active),41.8%,-29% (active),54.1%,71.6%,-17.7% (active),-53.4% (active),17%
CC1=NN(c2cccc(Cl)c2)C(=O)/C1=C\c1cn(CC(O)CN2CCCCC2)c2ccccc12 (stereo not given),36.8%,-57.3% (active),87.2%,84.2%,36.5%,62.3%,55.5%,-47.4% (active),11%,-28.1% (active)
Cc1[nH]c(-c2nc3ccccc3[nH]2)c(C)c1C(=O)NNc1ccc(Cl)cc1,94.1%,104%,87.1%,87.1%,103%,85.6%,98.2%,90.2%,93.6%,99.6%
O=[N+]([O-])c1ccc(-c2cc3c(Nc4ccc(Cl)c(C(F)(F)F)c4)ncnc3s2)cc1,10.2%,3.89% (active),16.4%,12.1%,8.85% (active),11.5%,-42.5% (active),-1.39% (active),6.09% (active),20.1%
C=C1C(=O)O[C@H]2[C@H]1CC/C(C(=O)NCCCCCCCCNC(=O)/C1=C/CC[C@@]3(C)O[C@H]3[C@H]3OC(=O)C(=C)[C@@H]3CC1)=C\CC[C@@]1(C)O[C@@H]21,107%,82.5%,85.9%,99.3%,95.6%,74.5%,98.3%,56.3%,84%,42.3%
C#CC[C@H](N)C(=O)O,100% [20 µM],98.7% [20 µM],68% [20 µM],93.1% [20 µM],100% [20 µM],102% [20 µM],102% [20 µM],95.4% [20 µM],94.7% [20 µM],110% [20 µM]
CN=C1C=CC(=C(c2ccc(N(C)C)cc2)c2ccc(N(C)C)cc2)C=C1,7.06% (active),-37.2% (active),-26.7% (active),3.16% (active),-57.5% (active),2.74% (active),-98.5% (active),-50.2% (active),-59.3% (active),-44.9% (active)
COc1cc(-c2cccc([N+](=O)[O-])c2)c(-c2nc(-c3ccccc3)c(-c3ccccc3)n2C2CC2)cc1OC,56%,44.5%,67.7%,80.4%,67.3%,24%,52.5%,53.5%,60.1%,87.2%
Cc1ccc(NC(=O)C(Cl)Cl)cc1,105%,92.7%,101%,101%,94.7%,91.8%,99.4%,98.6%,99.6%,98.2%
CC(C)(O)c1cccc(F)c1,99.2%,108%,92.3%,97.6%,106%,99.9%,103%,88.7%,97.7%,101%
O=C1N(c2ccccc2)C(=S)N[C@]12[C@H](c1ccccc1)C1CCCN1[C@]21C(=O)NC2C=CC(Cl)=C[C@H]21 (stereo not given in full),100%,82.6%,96.6%,101%,85%,47.8%,93.1%,82.7%,100%,117%
O=C1CSC(c2ccccc2Cl)N1c1nnc(Cn2cnnc2)o1 (stereo not given),27.6%,22.2%,50.2%,64.5%,32.7%,71.2%,23.7%,38.6%,62.5%,58.7%
C[C@H]1[C@H](C)CC[C@]2(C(=O)N3CCN(C)CC3)CC[C@]3(C)C(=CC[C@@H]4[C@@]5(C)C/C(=C/c6cccnc6)C(=O)C(C)(C)[C@@H]5CC[C@]43C)[C@H]12,-79.8% (active),-79.3% (active),-9.56% (active),-95.9% (active),-96% (active),-79.6% (active),-97.6% (active),-74.7% (active),-97.1% (active),-85.7% (active)
C[C@H]1[C@H]2C3=CC[C@@H]4[C@@]5(C)C/C(=C/c6ccncc6)C(=O)C(C)(C)[C@@H]5CC[C@@]4(C)[C@]3(C)CC[C@@]2(C(=O)N2CCN(C)CC2)CC[C@@H]1C,66%,46.9%,76.3%,78.2%,68.8%,33.9%,87.7%,80.2%,84.3%,101%
Cc1nn(Cc2ccccc2)cc1C(=O)Nc1sc2c(c1C(N)=O)CCC(=O)C2,13.6%,13.1%,54.5%,63%,23.2%,15.6%,28.8%,13.9%,17.2%,29.8%
C=C(C=O)[C@@H]1CC=C(C=O)CC1,-12% (active),13.2%,32.9%,55%,-8.31% (active),15.3%,-41.1% (active),-21.6% (active),-0.188% (active),-43.3% (active)
Cc1ccc(-n2nnc(C3=NCCc4c3[nH]c3ccc(Cl)cc43)c2C)cc1,65.8%,74.4%,103%,83.3%,80%,62.1%,79.1%,30.5%,63%,100%
CCn1c(Sc2nnc(NC(=O)CCN3CCCC3)s2)nc2c1c(=O)n(C)c(=O)n2C,104%,107%,97.8%,104%,95.3%,103%,104%,101%,99.9%,111%
O=C(Nc1cccc2[nH]c(C(F)(F)F)nc12)c1cc(Cl)ccc1Cl,29.2%,52.1%,75.6%,32.3%,15.8%,15.5%,-47.5% (active),20.5%,38.1%,44.3%
C=C(C=O)C1CCC2(C(=O)O)CCC3(C)C(CCC4C5(C)CCC(O)C(C)(C)C5CCC43C)C12 (stereo not given),-15.1% (active),3.49% (active),47.1%,66.3%,6.78% (active),20.4%,-96.9% (active),-84.2% (active),-74.1% (active),-30.8% (active)
